# Sampled rows, rich in hits. Any-hit rate of the full collection: about 4.3%.
# ADAM17 inh = ADAM17 inhibition, QFRET primary screen | P78536 | 370,000 compounds, 0.83% hits | AID 720648 | recombinant ADAM17, EDANS/DABCYL FRET peptide cleavage | inhibition, % at 6.95 µM;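 active means inhibition above the mean of compounds lying between control limits plus 3 SD, set per campaign, cut at about 8.5% in these data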;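 further: 0% = DMSO-only wells as the low control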
# HGIII-sPLA2 inh = Blocks human group III sPLA2 activity; Q9NZ20; QFRET BODIPY PC-A2 liposome hydrolysis, fluorescence; inhibition, % at 12.2 µM; 370,000 compounds, 0.56% hits; AID 743126;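 active means inhibition above mean plus 3 SD of compounds lying within the high and low control bounds, cut at about 19% in these data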;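 further: 0% = median of test compound wells and 100% = no enzyme DMSO wells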
# Target sequence (Q9NZ20 whole entry, looked up): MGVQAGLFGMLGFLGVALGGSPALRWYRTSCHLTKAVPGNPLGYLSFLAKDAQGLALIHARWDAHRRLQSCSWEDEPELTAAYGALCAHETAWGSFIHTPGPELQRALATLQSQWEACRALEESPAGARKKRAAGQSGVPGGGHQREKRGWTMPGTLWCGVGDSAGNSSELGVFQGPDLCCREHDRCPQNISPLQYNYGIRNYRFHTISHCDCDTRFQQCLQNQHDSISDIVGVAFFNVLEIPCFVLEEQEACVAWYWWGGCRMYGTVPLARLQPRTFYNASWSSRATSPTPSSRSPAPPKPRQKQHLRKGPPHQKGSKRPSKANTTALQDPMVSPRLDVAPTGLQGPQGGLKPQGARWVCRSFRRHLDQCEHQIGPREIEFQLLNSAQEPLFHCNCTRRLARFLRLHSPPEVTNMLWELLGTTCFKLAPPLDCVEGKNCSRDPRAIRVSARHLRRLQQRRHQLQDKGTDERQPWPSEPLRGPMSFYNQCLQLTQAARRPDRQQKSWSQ
# NR3A LBD binder = modulates the human NR3A ligand-binding domain. NR3A LBD differential scanning fluorimetry, Tm shift; 0% = protein alone, 100% = glycine-bound protein. Tm shift relative to glycine control, % at 25 µM. 340,000 compounds, 2.5% hits;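 active means melting temperature shift of at least 10% of the positive control shift, at one fixed dose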
# ADAM10 inh = ADAM10 inhibition, QFRET primary screen; O14672; recombinant ADAM10, EDANS/DABCYL FRET peptide cleavage, 3 h; inhibition, % at 7 µM; 370,000 compounds, 0.62% hits;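 active means inhibition above a per-campaign cutoff equal to the mean of compounds falling between control-based bounds plus 3 SD, cut at about 20% in these data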;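 further: 0% = DMSO wells while the 100% control is not disclosed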
# FAS TE block = FAS thioesterase (human) inhibition; 360,000 compounds, 0.67% hits; inhibition, % at 15 µM; P49327; recombinant FAS-TE, OMFH fluorogenic substrate, fluorescence endpoint;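 active means compounds whose normalised, plate-corrected inhibition of enzyme fluorescence in the single-dose primary screen is 50% or more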;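 further: 0% = DMSO with enzyme and 100% = substrate without enzyme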
# ADAM10 ctr = inhibits human ADAM10 in ADAM17 exosite counter-screen; shares compounds with ADAM17 inh; recombinant ADAM10, EDANS/DABCYL FRET peptide cleavage, 3 h; inhibition, % at 6.95 µM; 2,900 compounds, 47% hits; AID 743256;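 active means mean inhibition over the triplicate runs exceeds the activity threshold set in the earlier primary screen, cut at about 20% in these data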;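 further: 0% = DMSO wells and 100% = marimastat wells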
# ADAM17 confirm = human ADAM17 inhibition, confirmation | shares compounds with ADAM17 inh | recombinant ADAM17, EDANS/DABCYL QFRET peptide cleavage | inhibition, % at 6.95 µM | 2,900 compounds, 65% hits | AID 743257;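 active means mean inhibition across replicates above the hit cutoff set in the primary screen, cut at about 8.5% in these data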;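 further: 0% = DMSO wells and 100% = marimastat wells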
# * hit, by the source's call; i = inactive; . = not tested or not shown.
SMILES,ADAM17 inh,HGIII-sPLA2 inh,NR3A LBD binder,ADAM10 inh,FAS TE block,ADAM10 ctr,ADAM17 confirm
O=C(O)CCC(=O)c1c[nH]c2ccccc12,8.9*,-4,-1,1,-12,9,20*
Nc1nc(C(c2ccccc2)c2ccccc2)cs1,8.7*,6,-3,20,0,6,4
COC(=O)Cn1c(=NC(=O)c2ccc(S(=O)(=O)N3CCc4ccccc4C3)cc2)sc2cc(OC)ccc21,-8,3,-1,-30,24,.,.
S=c1[nH]nc(Cc2ccccc2)n1-c1ccccc1,-2,14,-1,-1,-10,.,.
O=C(c1ccccc1)c1ccc(C(=O)N2CCN(c3ccc(O)cc3)CC2)cc1,8.7*,-1,1,2,1,-4,1
COc1ccc(C)cc1S(=O)(=O)N(C)CC(=O)Nc1ccc2c(c1)OCO2,10*,3,0,14,-7,5,5
COC(=O)[C@]12C[C@H](CC(=O)NCCCN3CCCC3=O)C(=O)N(Cc3ccc(Cl)cc3Cl)C1=C[C@H](C(C)(C)C)O[C@@H]2C,1,-19,.,-1,.,.,.
O=c1c(Cc2ccc(Cl)cc2Cl)c(O)ccn1Cc1ccc(Cl)cc1,11*,-8,22*,19,20,26*,16*
CC(C)(C)OC(=O)C[C@@H]1C/C=C\C[C@H](CC(=O)N[C@H](CO)Cc2ccccc2)C(=O)N2CCC[C@H]2COC1=O,9.2*,-4,-2,5,-9,4,11*
O=C1CC(c2ccc3c(c2)OCO3)N=C2N(Cc3ccc4c(c3)OCO4)C/C(=C/c3ccccc3)N12 (configuration not stated),4,-11,.,5,.,.,.
C[C@H](NC(=O)c1nc[nH]c1C(=O)N[C@@H](Cc1ccccc1)C(=O)OCc1ccccc1)C(=O)OCc1ccccc1,11*,-8,-10,16,17,33*,19*
CC(C)c1cc(C(C)C)c(S(=O)(=O)N2CCCC(C(=O)NCc3cccs3)C2)c(C(C)C)c1 (configuration not stated),1,-3,.,3,.,.,.
C=C(C)CNC(=S)NNC(=O)CCn1c2ccc(Cl)cc2c2cc(Cl)ccc21,9.7*,6,27*,19,23,37*,23*
COC(=O)C1=C(C)N=C2SC(C)C(=O)N2C1c1cccs1 (configuration not stated),9.6*,-12,-5,11,-8,1,4
Cc1ccnc(SCc2ccc(C(=O)O)cc2)n1,-2,3,0,-6,-4,.,.
COc1cc(CN2C[C@@H](CO)O[C@@H](n3cnc4c(N5CCN(c6ccccc6)CC5)ncnc43)C2)cc(OC)c1OC,9.1*,-4,.,5,-1,0,3
CCOc1ccc(CN(C)C(=O)c2ccc(S(=O)(=O)N(C)c3ccccc3OC)cc2)cc1,18*,-16,1,16,21,4,5
CCN(C(=O)C1CCCN(c2nnc(-n3cccc3)s2)C1)c1ccccc1C (configuration not stated),9,2,.,9,.,.,.
Nc1[nH]c(C(=O)c2ccccc2)c(-c2ccccc2C(F)(F)F)c1C(=O)NCCc1c[nH]c2ccccc12,9.4*,-37,.,7,9,7,5
O=C(O)CCC(=O)NNC(=O)COc1cccc(Cl)c1,-2,4,1,-3,-4,.,.
CCCCCC[C@@H](CN(CCCC)S(C)(=O)=O)c1ccccc1,55*,12,.,17,.,-6,2
Cc1nn(CCC(=O)NNC(=O)Nc2ccc(Cl)cc2)c(C)c1[N+](=O)[O-],4,2,.,13,.,.,.
O=C(CSC1CC(=O)N(CCc2ccccc2)C1=O)Nc1ccc(Br)cc1 (configuration not stated),9.3*,-43,-5,12,10,10,8
COc1ccc(CN(C)C(=O)c2cc(-c3ccccc3)nc3ccc(C)cc23)c(OC)c1,12*,-12,.,14,32,3,5
Cc1ccc(Cn2cc(CN(C)S(=O)(=O)c3ccccc3Br)nn2)cc1,-1,-3,.,2,.,.,.
SMILES,ADAM17 inh,HGIII-sPLA2 inh,NR3A LBD binder,ADAM10 inh,FAS TE block,ADAM10 ctr,ADAM17 confirm
C[C@@H]1ON(C)[C@H]2C[C@H]3c4[nH]c5c(-c6cccc(F)c6)cccc5c4CCN3C(=O)[C@@H]12,-50,-15,.,-175,.,.,.
CN1C2=N[C@H](c3ccc(Br)cc3)CC(=O)N2/C(=C\c2ccccc2)[C@@H]1c1ccccc1,5,-17,.,12,.,.,.
C#CCOCCOCCOCCNc1nc(N2CCN(C(=O)Cn3cc(CCCN=C(N)N)nn3)CC2)nc(N2CCN(C(=O)[C@H](Cc3ccc(O)cc3)n3cc(CCO)nn3)CC2)n1,-2,4,.,-3,.,.,.
COc1ccc(-c2n[nH]c(=S)n2-c2ccc(Br)cc2)cc1OC,11*,17,-2,2,4,2,37*
C=CC[C@H](CC(=O)N[C@H](CO)Cc1ccccc1)C(=O)N[C@H](COC(=O)[C@H](CC=C)CC(=O)OC(C)(C)C)Cc1c[nH]c2ccccc12,11*,-88,-8,18,8,26*,13*
CCN(CC)S(=O)(=O)c1ccc(NC(=S)Nc2ccccc2)cc1,-2,0,1,4,1,.,.
COC(CNC(=O)[C@H](Cc1c[nH]c2ccccc12)NC1(C(=O)NCc2ccccc2)CCCCC1)OC,-1,-55,.,-1,.,.,.
O=C(CCNS(=O)(=O)c1ccccc1C(F)(F)F)N1CCN(C(c2ccccc2)c2ccccc2)CC1,8.9*,-25,-6,9,28,30*,18*
CCCCN(CCCC)S(=O)(=O)c1ccc(NC(=O)c2cccs2)cc1,12*,-18,8,16,31,32*,16*
C[C@H]1CN(c2ccc(Br)cc2)C(=O)[C@@H]1CC(=O)Nc1ccccc1,11*,-20,.,9,8,7,6
CCCCC(=O)NC(c1cccc([N+](=O)[O-])c1)c1ccc2cccnc2c1O (configuration not stated),9.6*,19,-5,18,12,25*,17*
O=C(CN(C(=O)OCC1c2ccccc2-c2ccccc21)[C@@H](Cc1ccccc1)C(=O)O)OCc1ccc(C(=O)NCc2ccccc2)cc1,2,-39,.,10,.,.,.
O=C(Nc1ccc(F)cc1)OCc1cn(Cc2c(F)cccc2F)nn1,-2,-10,.,3,.,.,.
CCN(CC)S(=O)(=O)c1ccc2oc(C(=O)N3CCc4ccccc4C3)c(C)c2c1,.,.,-1,.,38,.,.
CCOC(=O)[C@]12CCCC=C1N(Cc1cccc3ccccc13)C(=O)[C@H](CC(=O)NCCc1ccccc1OC)C2,9.7*,-14,.,11,21,24*,17*
CS(=O)(=O)N1CCc2cc(C(=O)Nc3ccc(Br)cc3)ccc21,9.0*,2,-3,2,6,-11,0

# High-throughput results from PubChem BioAssay.
